High-throughput results: PubChem, National Center for Advancing Translational Sciences (NCATS)
DT40 TDP1 no CPT: qHTS for Inhibitors of human tyrosyl-DNA phosphodiesterase 1 (TDP1): qHTS in cells in absence of CPT | Potency, µM (doses to about 46.2 µM), usual class: inhibitors | DT40 Tdp1-/- hTDP1 cells, no CPT, ATP luminescence, 48 h | actives 15% (n = 420,000); note: nearly all actives have a fitted effect of over 55% in size
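Chicken DT40 Tdp1-/- cells complemented with human TDP1, screened without camptothecin (DMSO vehicle only), 400 cells/well. Compounds pin-transferred, cells incubated at 37 °C for at least 48 hr. Growth read as ATP-dependent luminescence (CellTiter-Glo, 30 min at RT).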
TDP1 cell CPT: growth inhibition of DT40 Tdp1-/-;hTDP1 cells with camptothecin (screen for TDP1 inhibitors); chicken DT40 Tdp1-/-;hTDP1 cells + 20 nM CPT, ATP luminescence, 48 h; Potency, µM (titrated, usually from 46.2 µM), hits mostly inhibitors; actives 12% (n = 420,000); AID 686979; note: nearly all actives have a fitted effect of over 55% in size
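Cell growth measured by CellTiter-Glo luminescence after a minimum 48 h, 37 C compound exposure with 20 nM CPT in Tdp1-knockout DT40 cells stably expressing hTDP1, seeded 400/well; qHTS titration format.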
HT1080 IDH1KD tx: kills HT-1080 cells with IDH1 knockdown; HT-1080 IDH1 knockdown viability, ATP luminescence, 48 h; Potency, µM (top dose mostly 46.1 µM), hits mostly cytotoxic; actives 2% (n = 360,000); AID 686971
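Viability of IDH1-knockdown HT-1080 fibrosarcoma cells was assessed by CellTiter-Glo after 48 h at 37 °C with titrated compound; concentration-effect curves were classified by fit quality and response size.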
HT1080-NT tox: kills 2HG-producing HT-1080-NT fibrosarcoma cells | actives 1.6% (n = 360,000) | HT-1080-NT fibrosarcoma viability, CellTiter-Glo ATP luminescence, 48 h | Potency, µM (doses to about 46.1 µM), usual class: cytotoxic;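 note: NT is the 2HG producing partner of a matched IDH1 knockdown line; nearly all actives have a fitted effect of over 55% in size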
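Toxicity toward the 2HG-producing NT line was scored as %Activity, normalised to DMSO and no-cell wells, from CellTiter-Glo luminescence after 48 hours' treatment.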
IL-1B inflam inh: inflammasome signaling inhibition, IL-1 beta readout; THP-1 LPS/ATP IL-1B secretion, AlphaLISA, 16 h; stronger effect = lower value; activity change, % at 57.5 µM; actives 4.7% (n = 360,000); in the data active = activity change below about -50%; inconclusive = mostly about -30% to -49%
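Secreted IL-1B measured by AlphaLISA bead assay after 16 h compound exposure of THP-1 cells; compounds (final up to 57.5 uM) added 1 h before LPS (250 ng/mL) and ATP (1.25 mM) stimulation; lower signal means less secretion.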
Numbers stand for hits; – = inactive; ? = inconclusive; · = no result shown; ! = not confirmed by another sample; [ ] = another dose, or the depositor's remark. Only some compounds are listed: those with a hit (about 19% of all), similar ones and a draw of the others. Unless noted, calls come from the whole dose curve; as a rule, active = well fitted curve in the direction sought with a large enough effect; inconclusive = small, poorly fitted or top-dose-only effect, or another doubt; inactive = no such curve, though single readings can be large; an effect the other way counts as inactive or inconclusive.

SMILES | DT40 TDP1 no CPT | TDP1 cell CPT | HT1080 IDH1KD tx | HT1080-NT tox | IL-1B inflam inh
CN1C(=S)N(c2cccnc2)C(=O)/C1=C\c1ccc(N(C)C)cc1 | ? | ? | ? | ? | –
CC(=O)c1ccc(-c2cc(F)cc3c2OC(CNC(=O)Cc2cn4ccsc4n2)C3)s1 (stereo not given) | – | –[9.04 µM] | · | · | ·
Cc1cc(C(=O)N/N=C/c2cccc(OC(=O)c3cccc(Br)c3)c2)n[nH]1 | – | – | – | – | –
COc1ccccc1Nc1c2c(nc3ccc(NC(=O)c4cccc(F)c4)cc13)CCCC2 | 2.6µM | 5.8µM | · | · | ·
COc1ccc(C(=O)Nc2ccccc2C(=O)NCc2cccnc2)cc1 | ? | 15µM | ? | ? | –
CCOC(=O)CSc1nc(C2CC2)cc(-c2ccc(F)cc2)c1C#N | – | ? | – | – | –
COc1ccc(C(=O)c2cn(Cc3ccc(F)cc3)c3c(F)cc(F)cc3c2=O)cc1 | 23.1µM | ? | · | · | ·
CSCCC(NS(=O)(=O)c1cccc(C(F)(F)F)c1)C(=O)Nc1ccccc1N1CCCC1 (stereo not given) | ? | ? | – | – | –
Cc1ccc(O)c(-c2cc(C(=O)NCc3ccc4c(c3)OCO4)[nH]n2)c1 | ? | ? | – | – | ?
CC(=O)Nc1ccc(NC(=O)C2CCCN(c3nnc(-n4cccc4)s3)C2)cc1 (stereo not given) | – | – | – | – | –
CC(C)NC(=O)C1C(c2ccc(C(F)(F)F)cc2)=Nc2ccccc2N1C(=O)c1cc2ccccc2[nH]1 (stereo not given) | ? | ? | ? | – | –
C=CCn1c(SCC(=O)c2ccc(O)c(O)c2)nnc1-c1ccc(OC)cc1 | 16µM | 21µM | – | – | –
Cc1cnc2ccc(I)cc2c1/C=C/c1ccc(N(C)C)cc1 | 4.47µM | ? | · | · | ·
O=S(=O)(c1ccc(F)cc1)N1CCCC(c2nc(-c3ccc(F)cc3)no2)C1 (stereo not given) | ? | ? | – | – | –
c1ccc(CN2CCC(Nc3nc(-c4cccs4)nc4ccccc34)CC2)cc1 | 18µM | 8.2µM | ? | ? | -64
CCOC(=O)C1=C(N)Oc2cc(O)ccc2C1c1ccccc1 (stereo not given) | ? | ? | ? | ? | –
O=C(NCC1CCCO1)C1CCN(S(=O)(=O)c2ccc(Br)cc2)CC1 (stereo not given) | – | – | – | – | –
Cc1ccc(C(O)CN2C3=NCCCN3c3ccccc32)cc1 (stereo not given) | ? | – | ? | – | –
CCN(CC)S(=O)(=O)c1ccc(N/N=C/c2ccc(O)cc2O)nc1 | 5.8µM | 4.6µM | ? | ? | –
CCc1ccc(NC(=O)CSc2nc3c(sc4ccccc43)c(=O)n2CCN(CC)CC)cc1 | 9.2µM | 15µM | · | · | ·
CC1CCCN(C(=O)c2cc3c(=O)n(C)c4ccccc4c3s2)C1 (stereo not given) | – | – | · | · | ·
NC(=O)N/N=C/c1c(Sc2nnnn2-c2ccccc2)nc2ccccn2c1=O | 2.6µM | 2.9µM | – | – | -68
Cc1ccsc1C(=O)Nc1ccccc1N1CCOCC1 | ? | ? | – | – | –
O=S(=O)(c1ccc(N2CCN(S(=O)(=O)c3ccccc3)CC2)nc1)N1CCCC1 | – | – | – | – | –
CC(C)NC(=O)C1(C)CCCN1C(=O)c1ccc2c(c1)C(C)(C)CCC2(C)C (stereo not given) | 3.7µM | 4.6µM | – | – | –
SMILES | DT40 TDP1 no CPT | TDP1 cell CPT | HT1080 IDH1KD tx | HT1080-NT tox | IL-1B inflam inh
Clc1ccc(OCc2cn3cccnc3n2)c2ncccc12 | – | – | – | – | –
CCc1nnc(NC(=O)CSc2nccn2-c2cccc(C)c2C)s1 | 8.2µM | 16µM | ? | – | –
O=C(NCc1ccccc1)C(C1CC1)n1c(=O)c(-c2cc3ccccc3[nH]2)nc2ccccc21 (stereo not given) | ? | ? | ? | 23.1µM | –
O=C1Nc2cc(C(=O)NCCCN3CCCC3)ccc2S/C1=C/c1ccccc1F | ? | 18µM | – | – | ?
Cc1cccc(C)c1OCc1nnc(SCC(=O)Nc2nccs2)n1-c1ccccc1 | 5.8µM | ? | ? | ? | –
CCOC(=O)[C@H](C)N1[C@H](C)[C@H](c2ccccc2)Oc2ccc(Cl)cc2S1(=O)=O | ? | ? | – | – | –
O=C(Nc1nc(-c2ccccn2)cs1)c1cc2ccccc2o1 | 7.3µM | ? | ? | – | –
COc1cc(C)ccc1OCCCn1c(-c2ccc(Cl)cc2)nc2ccccc2c1=O | – | – | · | · | ·
COc1ccc(NC(=O)/C(C#N)=C/c2c(C)nn(-c3ccc(F)cc3)c2Cl)cc1Cl | ? | ? | – | – | -55.1
CCCCSc1nc2sc3c(c2c(=O)[nH]1)CC(C)(CC)OC3 (stereo not given) | – | – | – | – | –
CC(C)(C)c1ccc(OCCNC(=S)Nc2ccccc2)cc1 | 5.8µM | 2.91µM | 16.4µM | ? | -107.3
OC[C@@H]1CN(Cc2ccc3c(c2)OCO3)C[C@H](n2cnc3c(NC4CCC4)ncnc32)O1 | ? | ? | – | – | –
O=C(/C=C/c1ccco1)NC(=S)Nc1cc(-c2nc3ccccc3s2)ccc1Cl | 23µM | 12µM | ? | ? | –
CCOC(=O)Cn1cc(/C=C(\C#N)C(=O)N2CCOCC2)c2ccccc21 | – | – | – | – | -95.2
CC(=O)NC(Cc1ccc(F)cc1)C(=O)NC1CCN(C(=O)NCc2ccccc2)CC1 (stereo not given) | – | – | – | – | –
CNC(=O)c1nc(C)n(-c2ccc(Cl)cc2Cl)n1 | ? | 12µM | – | – | –
CCCCC(Sc1nc(N)c(NC(=O)c2ccco2)c(=O)[nH]1)C(=O)O (stereo not given) | – | – | – | – | –
CC1(C)Cc2nc(NC3CCCCC3)c(C#N)cc2CO1 | 23µM | ? | – | – | –
CCc1ccc2c(CC(=O)NNC(=O)c3ccncc3)coc2c1 | – | – | – | – | –
Cc1ccc2c(c1)c1c(c(=O)n(-c3cccc(Cl)c3)c(=O)n1CC(=O)Nc1c(C)cccc1C)n2C | – | – | · | · | ·
COc1ccc(C(=O)OCC(=O)NC(=O)NC2CCCC2)c(O)c1 | – | – | – | – | –
CCN1/C(=C/C(=O)c2ccco2)Sc2ccccc21 | – | – | – | – | –
COc1cc(CC(NC(C)=O)C(=O)NC2CCN(c3c(Cc4ccccc4)c(C)nc4ncnn34)CC2)cc(OC)c1 (stereo not given) | – | – | – | – | –
CCOC(=O)c1sc(=S)n(-c2ccccc2OC)c1N | 23µM | ? | –[9.24 µM] | – | –
CC1C(=O)Nc2ccc(S(=O)(=O)N3CCN(c4cccc(C(F)(F)F)c4)CC3)cc2NC1=O (stereo not given) | – | 26µM | – | – | –
CS(=O)(=O)Nc1cccc(C2=NN(C(=O)c3ccccc3Cl)C(c3ccccc3O)C2)c1 (stereo not given) | 29µM | 15µM | – | – | –
CC(=O)Nc1c(C)nn(-c2ccccc2)c1N1CCC(C(=O)Nc2ccccc2F)CC1 | – | – | · | · | ·
COc1cc(Cl)c(C)cc1NC(=O)CSCc1nc(-c2ccc(OC)c(OC)c2)no1 | 16µM | 21µM | · | · | ·
